ChEMBL document CHEMBL1961873, “Compounds: GSK PKIS; Assays: Nanosyn kinase panel” (2012)

How the values were obtained:
[1] = target: RAF proto-oncogene serine/threonine-protein kinase (Homo sapiens) (UniProt P04049); conditions: at 1 µM;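 note: values are the mean percent inhibition of CRAF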
[2] = target: T1, Interleukin-1 receptor-associated kinase 4 (Homo sapiens) (UniProt Q9NWZ3); conditions: at 0.1 µM
T1 sequence (whole entry): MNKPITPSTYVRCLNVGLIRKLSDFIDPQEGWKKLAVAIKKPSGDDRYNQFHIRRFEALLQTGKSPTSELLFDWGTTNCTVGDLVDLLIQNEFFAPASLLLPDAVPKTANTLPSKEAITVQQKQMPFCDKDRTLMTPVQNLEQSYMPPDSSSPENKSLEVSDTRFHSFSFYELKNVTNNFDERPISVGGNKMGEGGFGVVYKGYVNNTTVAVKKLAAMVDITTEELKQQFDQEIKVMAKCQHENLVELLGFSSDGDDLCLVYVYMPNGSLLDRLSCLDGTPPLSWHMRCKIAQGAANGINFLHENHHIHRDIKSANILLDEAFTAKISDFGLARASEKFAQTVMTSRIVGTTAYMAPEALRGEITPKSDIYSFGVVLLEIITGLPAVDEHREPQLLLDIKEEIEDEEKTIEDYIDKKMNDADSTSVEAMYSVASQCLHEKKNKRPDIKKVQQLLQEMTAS

[3] = target: T1, Interleukin-1 receptor-associated kinase 4 (Homo sapiens); conditions: at 1 µM
[4] = target: Leucine-rich repeat serine/threonine-protein kinase 2 (Homo sapiens) (UniProt Q5S007); conditions: at 0.1 µM
Chain of Leucine-rich repeat serine/threonine-protein kinase 2 (Homo sapiens) (Q5S007 whole entry): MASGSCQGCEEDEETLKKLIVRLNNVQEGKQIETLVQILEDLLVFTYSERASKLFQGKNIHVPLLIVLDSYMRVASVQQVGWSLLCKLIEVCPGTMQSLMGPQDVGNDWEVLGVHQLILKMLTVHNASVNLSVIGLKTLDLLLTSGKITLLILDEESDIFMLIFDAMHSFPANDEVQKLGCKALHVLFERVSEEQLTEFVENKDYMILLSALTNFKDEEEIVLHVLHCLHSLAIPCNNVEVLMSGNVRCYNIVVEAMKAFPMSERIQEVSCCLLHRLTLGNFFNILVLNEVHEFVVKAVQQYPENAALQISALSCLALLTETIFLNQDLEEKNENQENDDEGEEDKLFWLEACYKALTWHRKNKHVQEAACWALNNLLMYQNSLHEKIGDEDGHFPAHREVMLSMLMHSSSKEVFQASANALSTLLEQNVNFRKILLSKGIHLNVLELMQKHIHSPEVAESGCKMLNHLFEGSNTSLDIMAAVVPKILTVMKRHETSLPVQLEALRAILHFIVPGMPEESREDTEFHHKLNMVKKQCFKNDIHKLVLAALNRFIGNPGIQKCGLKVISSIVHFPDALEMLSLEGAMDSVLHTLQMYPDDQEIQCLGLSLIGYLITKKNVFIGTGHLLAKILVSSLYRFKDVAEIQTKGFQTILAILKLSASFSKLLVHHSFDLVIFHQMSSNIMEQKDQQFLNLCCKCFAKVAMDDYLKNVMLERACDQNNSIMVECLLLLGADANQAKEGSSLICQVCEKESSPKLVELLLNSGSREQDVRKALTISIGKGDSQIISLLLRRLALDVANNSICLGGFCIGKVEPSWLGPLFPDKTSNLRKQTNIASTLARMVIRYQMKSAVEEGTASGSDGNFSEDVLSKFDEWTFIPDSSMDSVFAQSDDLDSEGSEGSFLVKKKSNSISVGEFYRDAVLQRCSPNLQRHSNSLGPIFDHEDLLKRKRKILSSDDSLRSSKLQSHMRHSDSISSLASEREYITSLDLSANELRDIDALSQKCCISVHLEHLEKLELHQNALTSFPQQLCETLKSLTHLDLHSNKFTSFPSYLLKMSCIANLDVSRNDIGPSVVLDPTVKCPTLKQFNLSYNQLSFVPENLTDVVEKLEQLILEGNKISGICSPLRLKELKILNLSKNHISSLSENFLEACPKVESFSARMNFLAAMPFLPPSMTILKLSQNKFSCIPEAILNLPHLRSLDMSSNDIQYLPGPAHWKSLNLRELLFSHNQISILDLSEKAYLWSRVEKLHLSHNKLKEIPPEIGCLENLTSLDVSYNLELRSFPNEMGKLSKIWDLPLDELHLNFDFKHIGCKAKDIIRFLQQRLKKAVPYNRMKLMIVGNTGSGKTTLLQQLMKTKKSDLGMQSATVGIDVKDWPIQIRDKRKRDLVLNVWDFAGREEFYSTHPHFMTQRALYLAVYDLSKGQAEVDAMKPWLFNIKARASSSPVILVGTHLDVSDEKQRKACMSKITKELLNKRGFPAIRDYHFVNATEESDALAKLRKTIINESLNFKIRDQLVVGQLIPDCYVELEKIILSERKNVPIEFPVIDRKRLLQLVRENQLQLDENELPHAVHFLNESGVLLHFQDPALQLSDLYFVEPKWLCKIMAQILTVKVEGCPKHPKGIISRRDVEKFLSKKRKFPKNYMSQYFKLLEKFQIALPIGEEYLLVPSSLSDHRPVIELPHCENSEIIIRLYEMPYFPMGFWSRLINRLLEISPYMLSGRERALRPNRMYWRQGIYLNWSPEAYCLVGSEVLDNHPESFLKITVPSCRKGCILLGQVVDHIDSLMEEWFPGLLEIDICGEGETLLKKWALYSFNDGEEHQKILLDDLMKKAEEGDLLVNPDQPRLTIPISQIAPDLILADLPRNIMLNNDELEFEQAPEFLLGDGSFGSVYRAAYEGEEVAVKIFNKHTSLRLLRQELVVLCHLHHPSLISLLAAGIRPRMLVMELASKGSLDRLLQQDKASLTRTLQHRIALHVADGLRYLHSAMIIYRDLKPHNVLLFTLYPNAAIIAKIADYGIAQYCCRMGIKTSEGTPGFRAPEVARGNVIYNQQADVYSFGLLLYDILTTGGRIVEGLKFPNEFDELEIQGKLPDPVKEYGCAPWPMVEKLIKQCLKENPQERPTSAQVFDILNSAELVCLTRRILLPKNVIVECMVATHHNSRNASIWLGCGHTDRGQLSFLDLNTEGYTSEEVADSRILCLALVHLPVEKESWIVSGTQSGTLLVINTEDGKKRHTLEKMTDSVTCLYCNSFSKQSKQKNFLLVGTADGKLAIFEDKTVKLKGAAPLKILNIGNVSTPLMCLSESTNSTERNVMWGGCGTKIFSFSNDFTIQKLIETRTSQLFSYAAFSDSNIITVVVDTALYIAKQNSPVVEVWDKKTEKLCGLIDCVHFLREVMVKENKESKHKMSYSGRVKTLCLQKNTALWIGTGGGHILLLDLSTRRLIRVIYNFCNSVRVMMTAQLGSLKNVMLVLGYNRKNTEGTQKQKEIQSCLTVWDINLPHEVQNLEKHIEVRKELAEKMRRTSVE

[5] = target: Leucine-rich repeat serine/threonine-protein kinase 2 (Homo sapiens) (UniProt Q5S007); conditions: at 1 µM
[6] = test system: Leucine-rich repeat serine/threonine-protein kinase 2 (Homo sapiens), Q5S007 [G2019S]; conditions: at 0.1 µM
Chain of Leucine-rich repeat serine/threonine-protein kinase 2 (Homo sapiens), Q5S007 [G2019S] (Q5S007 whole entry G2019S): as the sequence (Q5S007 whole entry) above, with G2019S counted along it

[7] = test system: Leucine-rich repeat serine/threonine-protein kinase 2 (Homo sapiens), Q5S007 [G2019S]; conditions: at 1 µM

Chain of RAF proto-oncogene serine/threonine-protein kinase (Homo sapiens) (P04049 whole entry): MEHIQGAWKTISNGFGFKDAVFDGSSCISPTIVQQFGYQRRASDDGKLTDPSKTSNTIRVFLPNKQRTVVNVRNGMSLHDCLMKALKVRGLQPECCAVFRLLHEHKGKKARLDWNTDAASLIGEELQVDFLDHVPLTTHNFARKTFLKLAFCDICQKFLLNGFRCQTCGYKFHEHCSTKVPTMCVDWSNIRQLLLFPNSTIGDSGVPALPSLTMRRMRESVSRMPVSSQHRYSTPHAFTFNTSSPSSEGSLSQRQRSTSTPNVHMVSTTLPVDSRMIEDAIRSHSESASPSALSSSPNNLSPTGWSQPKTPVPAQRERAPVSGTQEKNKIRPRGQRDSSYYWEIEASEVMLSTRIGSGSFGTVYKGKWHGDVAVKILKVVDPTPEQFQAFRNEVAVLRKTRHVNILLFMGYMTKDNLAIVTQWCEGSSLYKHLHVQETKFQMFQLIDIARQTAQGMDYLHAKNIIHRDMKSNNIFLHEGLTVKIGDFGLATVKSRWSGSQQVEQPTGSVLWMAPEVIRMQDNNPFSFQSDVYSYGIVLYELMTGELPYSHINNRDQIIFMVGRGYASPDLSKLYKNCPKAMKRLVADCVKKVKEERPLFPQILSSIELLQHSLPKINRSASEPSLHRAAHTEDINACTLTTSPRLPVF

Structure (SMILES)	inhibition [1] [%]	inhibition [2] [%]	inhibition [3] [%]	inhibition [4] [%]	inhibition [5] [%]	inhibition [6] [%]	inhibition [7] [%]
O=C(Nc1n[nH]c2nc(-c3ccc(O)cc3)c(Br)cc12)C1CC1	3.99	3.81	3.24	5.19	14.1	6.34	22.4
CNC(=O)c1cncc(/C=C/c2c(C)cccc2C)c1	-0.25	-1.78	0.42	-5.56	-1.97	-3.85	-1.34
CN(C)CCOc1ccc(-c2cc(-c3ccc4c(c3)CCC4=NO)c(-c3ccncc3)o2)cc1	39.8	-0.42	0.12	1.03	3.55	1.85	2.48
O=C(Nc1n[nH]c2nc(-c3ccco3)ccc12)C1CC1	0.48	-2.9	0.56	3.59	7.47	2.37	8.01
COc1cc(C)c(N(C)C(=O)CN(C)C)cc1Nc1nc(Nc2cccc(F)c2C(N)=O)c2cc[nH]c2n1	-0.93	-1.54	1.55	20.4	18.8	45.5	57.7
NC(=O)c1ccc(Oc2nccc(-c3c(-c4ccc(F)cc4)ncn3C3CCNCC3)n2)cc1	0.88	2.75	3.85	0.29	5.49	3.7	7.46
COc1cc(Nc2ncc(-c3ccccc3)o2)cc(OC)c1OC	-4.59	-0.52	0.55	0.73	8.78	4.17	21.3
FC(F)(F)c1cccc(Nc2nccc(-c3cnn4nc(-c5ccccc5)ccc34)n2)c1	-0.15	0.01	0.27	2	-0.41	2.35	4.67
COc1ccc2cc(-c3c(-c4ccncc4)nc(-c4ccc([S+](C)[O-])cc4C)n3C)ccc2c1 (configuration not stated)	2.82	-4.88	-0.25	-0.88	0.64	0.88	4.04
Clc1ccc(CNc2nccc(-c3cnn4ncccc34)n2)cc1	-1.19	-1.73	2.1	1.21	14	1.24	13
O=C(NCC1CC1)c1ccc(-c2cccc(C(=O)NC3CC3)c2)cc1	7.69	-3.46	0.85	3.26	6.31	1.46	5.03
Cc1ccc(C(=O)NC(C)C)cc1-c1ccc(C(=O)NCC2CC2)cc1	-1.23	-1.36	-0.58	-0.57	-1.69	0.59	2.07
Cc1nnc(-c2ccc(C)c(-c3ccc(C(=O)NCc4ccc(Cl)cc4)cc3)c2)o1	-0.47	4.09	2.12	-4.32	-3.04	-2.08	-4
COc1ccc2cc(-c3c(-c4ccncc4)nc(-c4ccc(S(C)(=O)=O)cc4C)n3C)ccc2c1	2.24	3.69	2.09	1.75	6.91	2.55	10.2
O=C(Nc1n[nH]c2cc(-c3cc(F)ccc3F)ccc12)C1CC1	-0.98	2.21	1.18	2.33	3.26	1.81	6.24
COc1ccc(-c2ccc3c(NC(=O)C4CC4)n[nH]c3n2)cc1		2.75	0.45	1.6	5.11	2.17	3.39
COc1cc(Nc2ncc3c(C)nc(-c4cccc(Oc5ccccc5)c4)n3n2)cc(OC)c1OC	-0.45	-1.6	0.83	11.7	18.3	13.8	47.3

Structure (SMILES)	inhibition [1] [%]	inhibition [2] [%]	inhibition [3] [%]	inhibition [4] [%]	inhibition [5] [%]	inhibition [6] [%]	inhibition [7] [%]
Nc1nccc(-c2c(-c3ccc(F)cc3)ncn2C2CCC(O)CC2)n1 (configuration not stated)	-9.19	-0.79	-1	-0.71	0.86	1.56	4.03
O=C(Nc1ccc(Oc2ccc3[nH]c(NC(=O)c4ccccc4)nc3c2)cc1)Nc1cc(C(F)(F)F)ccc1F	17.9	-1.64	2.09	13	18.4	6.22	36.1
COc1ccc(C2=C(N3CCc4ccccc43)C(=O)NC2=O)cc1	-3.87	5.89	2.48	3.04	10.9	4.7	13.9
CCc1ccc(Oc2nccc(-c3c(-c4ccc(F)cc4)ncn3C3CCNCC3)n2)cc1	-0.51	2.21	2.52	0.68	6	3.1	6.63
COc1cc(N2CCN(C(C)C)CC2)ccc1Nc1nc(Nc2ccc(F)cc2C(=O)NC[C@@H](O)CO)c2cc[nH]c2n1	2.01	3.02	2.5	10.5	14.5	48.9	55.5
COc1cc2ncn(-c3cc(OCc4ccccc4C(F)(F)F)c(C(C)=O)s3)c2cc1OC	-1.56	0.98	1.4	3.23	6.15	3.58	6.68
N#Cc1ccc(Oc2nccc(-c3c(-c4ccc(F)cc4)ncn3C3CCNCC3)n2)cc1	-0.95	2.17	2.43	2.8	3.91	4.91	4.95
C#Cc1cccc(Nc2ncnc3ccc(OCCCCNCCS(C)(=O)=O)cc23)c1	-0.78	4.25	2.41	-4.32	1.7	-0.62	5.54
O=C1NC(=O)C(c2cccc(Cl)c2)=C1Nc1ccc(Cl)c(C(=O)O)c1	17.7	3.69	1.5	2.15	4.76	3.36	7.81
c1ccc(-c2n[nH]cc2-c2ccnc(-c3ccc(OCCN4CCOCC4)cc3)c2)nc1	0.21	2.23	0.43	11	8.18	6.06	13.7
Fc1ccc(-c2ncn(C3CCNCC3)c2-c2ccnc(Oc3ccc(Oc4ccccc4)cc3)n2)cc1	0.47	1.5	1.78	0.62	5.34	5.08	8.01
NS(=O)(=O)c1ccc(N/N=C2\C(=O)Nc3ccc(C(=O)NCCCn4ccnc4)cc32)cc1	17.5	3.89	1.67	7.05	18.7	11.1	38.8
C[C@@H](Oc1cc(-n2cnc3ccc(OCC4CCN(C)CC4)cc32)sc1C(N)=O)c1ccccc1Cl	8.07	2.66	6.25	8.16	17.3	11.1	33.5
CCN(CC)Cc1ccc(Nc2nccc(-c3cnn4ncccc34)n2)cc1	1.56	1.17	3.85	-6.19	8.65	0.1	19
COC(=O)Nc1nc2ccc(Sc3ccc(NC(=O)Nc4cc(C(F)(F)F)ccc4F)cc3)cc2[nH]1	50	-0.12	0.72	0.83	9.98	0.3	4.85
CN(c1ccc(NC(=O)Nc2c(Cl)cccc2Cl)cc1)c1ccnc(Nc2cccc(CS(C)(=O)=O)c2)n1	1.82	0.17	1.26	12.2	15.4	9.38	20.4
CCS(=O)(=O)c1ccc(OC)c(Nc2ncc(-c3ccccc3Cl)o2)c1	-2.68	-1.05	3.5	2.06	10.3	1.06	13.4
